# Screens as filed in PubChem.
# IDE cell inh – human IDE inhibitors in live cells, primary screen, fluorescence polarization, HEK cells, FAbetaB substrate. Insulin-degrading enzyme (Homo sapiens), P14735. inhibition, % at 5.59 µM. FAbetaB cleavage. 0.41% of 320,000 active;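 active = percent inhibition above the average of all tested compounds plus 3 SD, set per screening campaign, cut at about 16% in these data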;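 note: IDE supplied by intact live HEK cells; FP after avidin binding of uncleaved biotin substrate so inhibition keeps polarization high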
# IDE act – human IDE activators in live cells, primary screen, fluorescence polarization, HEK cells, FAbeta-B substrate; Insulin-degrading enzyme (Homo sapiens), P14735; 0.073% of 340,000 active; FAbeta-B cleavage; 0% vehicle, 100% cell-free pure enzyme wells; AID 493087, 2011; activation, % at 5.96 µM;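 active = activation above the mean of all tested compounds plus 3 SD, set per screening campaign, cut at about 17% in these data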
# CHT inh – inhibitors of human choline transporter CHT | CHT-expressing cells, membrane potential dye, choline response; active compounds read low | 0.86% of 310,000 active | B-score at 10 µM | High affinity choline transporter 1 (Homo sapiens), Q9GZV3;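 active = B-score over 3 SD under the library average, and starting fluorescence ratio not unusually high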;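 note: choline stimulus applied at its EC90 after an EC20 pre-addition; B-score computed on integrated fluorescence ratio after choline addition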
# Target sequence (Q9GZV3 whole entry, looked up): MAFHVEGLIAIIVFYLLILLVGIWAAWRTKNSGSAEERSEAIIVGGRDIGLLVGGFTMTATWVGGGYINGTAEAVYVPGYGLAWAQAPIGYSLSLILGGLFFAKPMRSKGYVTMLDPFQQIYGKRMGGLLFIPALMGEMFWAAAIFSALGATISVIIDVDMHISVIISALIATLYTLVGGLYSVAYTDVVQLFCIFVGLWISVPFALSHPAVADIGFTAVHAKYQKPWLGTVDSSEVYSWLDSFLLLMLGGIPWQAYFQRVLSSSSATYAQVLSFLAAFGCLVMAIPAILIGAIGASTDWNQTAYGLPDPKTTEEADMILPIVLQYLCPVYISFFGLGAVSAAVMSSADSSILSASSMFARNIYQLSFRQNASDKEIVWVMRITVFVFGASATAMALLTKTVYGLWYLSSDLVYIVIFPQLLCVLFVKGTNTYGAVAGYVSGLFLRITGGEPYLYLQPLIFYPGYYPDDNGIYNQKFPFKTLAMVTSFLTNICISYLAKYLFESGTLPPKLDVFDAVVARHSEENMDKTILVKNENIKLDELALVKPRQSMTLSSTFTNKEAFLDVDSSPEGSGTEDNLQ
# ANO1 block – TMEM16A chloride channel inhibitors, primary screen, cell-based, HTS. HEK293 TMEM16A/YFP iodide influx fluorescence, ionomycin. normalized B-score (activity score, 25-100; higher = stronger inhibition) at 10 µM. 1.2% of 310,000 active. AID 588511, 2011;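 active = ratio plate-corrected score three or more library SD toward inhibition, starting fluorescence score within five deviations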;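 note: score derived from kinetic fluorescence span divided by baseline fluorescence per well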
# ANO1 activ – TMEM16A chloride channel activators or potentiators, primary screen, cell-based, HTS. 0.3% of 340,000 active. B-score at 10 µM. Anoctamin-1 (Mus musculus), Q8BHY3. HEK293 TMEM16A/YFP-H148Q/I152L, iodide quench fluorescence; active compounds read low. AID 623877, 2012;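 active = fluorescence-ratio B-score plate-corrected deviation score at least 3 library SD below zero, with starting fluorescence score within 5 deviations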;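 note: channel opened by trigger with iodide after compound preincubation; score built on the fluorescence ratio of max minus min over baseline; more negative score means more quench and so TMEM16A activation or potentiation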
# CHT PAM – CHT positive allosteric modulators, primary screen, cell-based, membrane potential dye, choline EC20; High affinity choline transporter 1 (Homo sapiens), Q9GZV3; CHT-expressing cells; active compounds read high; LV-AA mutant CHT in HEK293 cells; B-score at 10 µM; 0.49% of 310,000 active;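 active = initial fluorescence not abnormally high and integrated response B-score, plate-corrected, over 3 SD above library mean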
# Hits are given with their value; n = inactive; x = no result given. Sampled rows, rich in hits. Any-hit rate of the full collection: about 2.7%.
SMILES,IDE cell inh,IDE act,CHT inh,ANO1 block,ANO1 activ,CHT PAM
CSc1cccc(NC(=S)N2CCC(c3ccccc3)C2)c1 (configuration not stated),n,n,n,n,n,n
COc1ccc2ccccc2c1C(O)c1nccn1C (configuration not stated),n,21.3,n,n,n,n
Cc1ccc(C)c(OCC(=O)N(Cc2ccccc2)c2c(N)n(Cc3ccccc3)c(=O)[nH]c2=O)c1,x,n,x,x,n,x
CCSc1nc2c(c(=O)[nH]c(=O)n2C)n1CC(O)COc1ccccc1C (configuration not stated),n,n,n,n,-4.57,n
Fc1ccc(-c2csc3[n+]2CCS3)cc1,n,n,n,n,n,n
COc1ccc2o/c(=N\O)c(C(=O)Nc3ccccc3OC)cc2c1,28.0,n,n,n,n,n
CCOC(=O)C1CCCN(C(=O)C(CCSC)NC(=O)COc2ccccc2)C1 (configuration not stated),x,n,x,x,n,x
Cc1ccc(OCC(=O)NNC(=S)NC(=O)c2ccc(Br)o2)c(C)c1,x,n,n,25,n,n
CC(=NO)c1ccc2c(c1)C(=NO)c1ccccc1-2,x,n,x,x,n,x
CN(C)C1=NCCN1CCC1CCCCC1,n,n,n,n,n,n
CCOC(=O)N1CCC(NC(=O)C2CCCN(Cc3nc(-c4ccc(CC)cc4)oc3C)C2)CC1 (configuration not stated),n,n,n,25,n,n
NC(=O)c1cc(S(=O)(=O)NCc2ccc(F)cc2)cs1,n,n,n,n,-14,n
Cc1ccc(Oc2nnc(-c3ccccc3)c3ccccc23)cc1,n,n,n,n,n,n
O=C(NCc1cccc(Cl)c1)C1CCC(=O)N(CCCN2CCCC2=O)C1 (configuration not stated),n,n,n,n,n,n
O=C(COC(=O)c1n[nH]c(=O)c2ccccc12)Nc1cccc(S(=O)(=O)N2CCOCC2)c1,x,n,x,x,n,x
CC(C)(C)c1ccc(C(=O)NC(=S)NNC(=O)COc2ccccc2)cc1,n,n,-5.14,100,-4.63,n
Cc1cc(N2CCCC2)ccc1/C=C1/C(=O)N(C)C(=S)N1C,31,n,n,n,n,n
Cc1cc(C(=O)OCC(=O)NCc2ccco2)c(C)n1-c1ccc(F)cc1,n,n,-6.27,n,n,n
CC(C)n1cnc2c(Nc3ccc(F)c(Cl)c3)nc(NCCO)nc21,n,n,-5.43,n,n,n
COc1ccc(-c2n(CC(=O)OC3CC(C)CCC3C(C)C)c3ccccc3[n+]2C)cc1 (configuration not stated),x,n,x,x,-6.14,x
O=C(Cc1ccc(Cl)cc1Cl)Nc1ccncc1Cl,n,n,n,25,n,n
COCO/C=C(\NC(C)=O)c1ccccc1,n,31,x,x,n,x
COc1cc(S(=O)(=O)Nc2ccc(C)cc2)ccc1N=Cc1c(C)c(C#N)c(=O)n(C)c1O,n,x,n,n,-6,n
COc1cccc(C2C(C(=O)OC(C)C)=C(C)N=c3s/c(=C\c4ccc(C(=O)O)cc4)c(=O)n32)c1 (configuration not stated),n,n,n,n,-4.85,n
CCN(CC)C(=O)CC(c1ccc(OC)cc1)c1c(O)cc(OC)cc1OC (configuration not stated),n,n,n,n,-9.92,n
SMILES,IDE cell inh,IDE act,CHT inh,ANO1 block,ANO1 activ,CHT PAM
Cc1cccc(NC(c2ccc(C)s2)c2ccc3ccc(C)nc3c2O)n1 (configuration not stated),22.4,n,n,n,n,n
CCOC(=O)c1c(C)[nH]c(C(=O)OCC(=O)N(CC(C)C)C2CCS(=O)(=O)C2)c1C (configuration not stated),n,n,x,x,n,x
CC(C)(C)C(=O)NC(=S)NNC(=O)c1ccc(-c2ccccc2)cc1,n,n,n,100,-10.3,n
O=C(CSCc1ccc(Cl)cc1)Nc1cc([N+](=O)[O-])ccc1O,n,n,-8.15,n,n,n
COc1ccc(OCc2n(CC(=O)OC3CC(C)CCC3C(C)C)c3ccccc3[n+]2C)cc1 (configuration not stated),n,18.2,n,n,n,n
O=S(=O)(Nc1cc(S(=O)(=O)N2CCOCC2)ccc1O)c1ccc2c(c1)OCCCO2,n,n,x,x,-22.4,x
O=S(=O)(NC1CCCCC1N1CCN(c2ccc(F)cc2)CC1)c1ccc(Cl)cc1 (configuration not stated),n,n,n,n,-34.3,n
COC(=O)c1ccc(CSc2nc3ccccc3o2)cc1,n,n,n,25,n,n
Cc1ccc(S(=O)(=O)N(CC(=O)N2CCC(C)CC2)c2cccc(C)c2)cc1,n,n,n,25,n,n
COc1cc(NC(=O)CSc2nc(C3CC3)nc3ccccc23)cc(OC)c1,n,n,n,n,n,n
O=C(NCCOc1nc(N2CCOCC2)nc(N2CCOCC2)n1)Nc1ccc(Cl)cc1,n,n,n,n,-14.6,n
Cc1ccc(NC(=O)c2c(C(F)(F)F)nn(C)c2SCc2ccc(Cl)cc2)cc1C,n,n,n,n,n,n
Cc1cccc(N(C(=O)c2csnn2)C(C(=O)NC2CCCCC2)c2ccncc2)c1 (configuration not stated),n,n,n,n,n,n
Cc1cccc(N2CC(C(=O)Nc3nnc(SCC(=O)N4CCOCC4)s3)CC2=O)c1 (configuration not stated),n,n,n,n,n,n
Cc1ccc(NC(=O)CSc2nn(-c3ccccc3)c(=S)s2)cc1S(=O)(=O)N(C)C,n,n,n,25,n,n
CC(NC(=O)CN1C(=O)NC2(CCCCCC2)C1=O)c1ccccc1Cl (configuration not stated),n,n,x,x,n,x
CCOc1ccc(S(=O)(=O)N2CCCCC2)cc1NC(=O)CCNC(=O)c1ccco1,x,n,x,x,n,x
Cc1ccc2nc(C)c3c(c2c1)COC3,n,n,n,n,n,n
Cc1cc(NC(=S)N(Cc2ccc(Br)cc2)Cc2ccc(C(=O)O)cc2)ccc1Cl,n,n,n,25,n,n
Cc1ccc(SCC(=O)Nc2cc([N+](=O)[O-])ccc2O)cc1,n,n,n,25,n,n
c1ccc(CC2CCN(c3ncnc4sccc34)CC2)cc1,x,n,x,x,-39.9,x
CCOC(=O)c1c(NC(=O)CSc2ncn[nH]2)sc(C(=O)N(C)C)c1C,n,n,n,n,n,n
